Bioassay records: PubChem BioAssay, National Center for Advancing Translational Sciences (NCATS)
Shown are actives, neighbours in structure and some others; about 8.1% of the full set was active somewhere.
KB-3-1 tox = kills parental KB-3-1 adenocarcinoma cells | KB-3-1 viability, CellTiter-Glo ATP luminescence, 72 h | actives 1.4% (n = 400,000) | Potency, µM (doses to about 46.1 µM), most hits filed as cytotoxic; also: % is scaled to controls: 0 for no effect and ±100 for the full control effect; nearly all actives have a fitted effect of over 60% in size
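Parental KB-3-1 viability, qHTS format: 72 h compound exposure, 37 °C; CellTiter-Glo; media-only wells and DMSO plates as controls; concentration-effect fits on corrected data.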
KB-V1 cytotox = kills drug-selected multidrug resistant KB-V1 cells. KB-V1 MDR cells viability, CellTiter-Glo, 72 h. actives 3.4% (n = 400,000). AID 1347076. Potency, µM (top dose mostly 46.1 µM), actives largely listed as cytotoxic; also: % is scaled to controls: 0 for no effect and ±100 for the full control effect; nearly all actives have a fitted effect of over 60% in size
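Cells of the MDR subline KB-V1 are plated, dosed with compound at multiple concentrations, and incubated 72 h at 37 degrees C; CellTiter-Glo is then added and luminescence read after 10 min.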
MCF10A rerep = DNA re-replication induction in MCF 10a cells; Potency, µM (highest dose often 46.1 µM), without a hit: at the top dose activity, positive = re-replication, hits mostly activators; actives 2.9% (n = 350,000); AID 624296; MCF 10A DNA re-replication, Hoechst nuclear intensity, 48 h; also: % of control where 0% means no effect; nearly all actives have a fitted effect of over 50% in size
SW480 rerep = DNA re-replication induction in SW480 cells. SW480 DNA re-replication, Hoechst DNA content imaging, 48 h. Potency, µM (highest dose often 46.1 µM), for the others: at the highest dose re-replication activation, hits mostly activators. actives 1.8% (n = 340,000). AID 624297; also: % of control where 0% means no effect; nearly all actives have a fitted effect of over 55% in size
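Compounds, transferred as 23 nL by pin tool, were incubated with cells for 48 hr; DNA content per nucleus was then quantified by Hoechst staining and fluorescence plate imaging.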
ELG1 repair inh = inhibitors of ELG1-dependent DNA repair in HEK293T cells | Potency, µM (series often up to 46.1 µM), for the others: top-dose activity change, negative = inhibition, most hits filed as inhibitors | HEK293T ELG1-luciferase reporter, luminescence, 16 h; DNA damage induced by 5-fluorouridine | actives 2.3% (n = 330,000); also: % is scaled to controls: 0 for no effect and ±100 for the full control effect; nearly all actives have a fitted effect of over 55% in size
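Cells (2,000 per well) received 5-fluorouridine plus test compound or DMSO and were incubated 16 hr at 37 °C, 5% CO2. Luciferase activity was read by luminescence 30 min after ONE-Glo addition; signal suppression marked inhibition of damage-induced ELG1 function.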
Active calls of the source: *; i = inactive; u = inconclusive; x = no result shown. Calls follow the shape of the dose curve; as a rule, active = well fitted curve in the direction sought with a large enough effect; inconclusive = small, poorly fitted or top-dose-only effect, or another doubt; inactive = no such curve, though single readings can be large; an effect the other way counts as inactive or inconclusive. Potency is read from the fitted curve at half-maximal effect.

SMILES	KB-3-1 tox	KB-V1 cytotox	MCF10A rerep	SW480 rerep	ELG1 repair inh
CNS(=O)(=O)c1cccc(C(=O)OCc2cc(=O)oc3c(C)c(O)ccc23)c1	i	i	u	-11.2%	23.1µM*
COc1ccccc1N1CCN(C(=O)C(C)N(c2ccccc2)S(C)(=O)=O)CC1 (stereo not given)	i	i	1.7%	1.9%	9.6%
COCCNC(=O)NC1(C(F)(F)F)Oc2ccc(Cl)cc2O1 (stereo not given)	23.1µM*	u	15.2%	3.1%	6.4%
O=C(N/N=C/c1cccnc1)c1ccccc1OCc1ccc(Br)cc1	i	i	2.3%	-2.1%	11.6µM*
CC1CCCCN1CCNC(=O)C1CCCN(c2ncnc3c2nc2n3CCCCC2)C1 (stereo not given)	i	i	2.9%	-19.2%	0.8%
CN1CCC(N2CCN(C3CN(Cc4cn(Cc5ccc(F)cc5)nn4)S(=O)(=O)C3)CC2)CC1 (stereo not given)	i	i	x	x	x
Cc1ccccc1Nc1nc(N)nc(COC(=O)c2ccc(S(=O)(=O)N(C)C)cc2)n1	i	i	8.2%	-76.5%	-4.8%
Cc1ccc(C(=O)NC(=C(Cl)Cl)S(=O)(=O)c2ccc(Cl)cc2)cc1	u	i	u	u	0.4%
CSc1ccccc1NC(=O)CN(Cc1ccccc1)S(C)(=O)=O	i	20.6µM*	11.6%	3.8%	3.7%
O=C(c1ccc(F)cc1)C1CCN(C(=S)Nc2ccc(F)cc2)CC1	i	i	1.9%	-5.2%	10.3µM*
O=C(Nc1ccc(F)cc1)c1cc(S(=O)(=O)Nc2ccc(F)cc2)cs1	i	i	43.4%	23.2%	-8.2%
O=C(Nc1cc(F)ccc1F)C1CCCN(c2ncnc3c2nc2n3CCCCC2)C1 (stereo not given)	u	u	12.1%	-40.0%	u
O=C(CN1CCN(S(=O)(=O)c2ccccc2)CC1)NC(=O)NC1CCCCC1	i	i	6.9%	-0.2%	-25.6%
COc1cccc(-c2c[nH]c(=O)[nH]c2=O)c1	i	u	-48.5%	9.6%	6.8%
Cc1cccc(C)c1-n1nnnc1SCc1nc(N)nc(N(C)C)n1	i	i	x	x	x
Cc1ccc(OCC(=O)N2N=C(c3ccc(Cl)cc3)CC2c2ccco2)c([N+](=O)[O-])n1 (stereo not given)	i	i	13.4%	-3.7%	20.6µM*
Cc1cc(NC(=O)CCCn2nc([N+](=O)[O-])cc2C)no1	i	i	-0.2%	0.1%	7.4%
COc1ccc2nc(C)cc(SCC(=O)N/N=C/c3cccc4ccccc34)c2c1	u	5.8µM*	3.66µM*	4.61µM*	u
C(=N\Nc1nc(Nc2ccccc2)nc(N2CCOCC2)n1)/c1c[nH]c2ccccc12	u	23.1µM*	16.4µM*	0.82µM*	16.4µM*
CN(C)c1nc(NNC(=O)c2ccccc2)nc(N(C)C)n1	i	8.2µM*	-3.1%	0.2%	x
CCOC(=O)c1nc(Nc2ccc(C(=O)O)cc2)c2ccccc2n1	i	i	-3.3%	-0.1%	12.2%
Cc1cc(O)c(C(C)C)cc1N=Cc1ccc(N(C)C)cc1	x	x	20.6µM*	u	x
Cc1cc(C)c2sc(N3CCN(C(=O)c4ccc(N(C)C)cc4)CC3)nc2c1	i	i	x	x	x
COc1cccc(/C=N/n2c(N)c(S(=O)(=O)c3cccs3)c3nc4ccccc4nc32)c1OC	u	u	3.66µM*	11.6µM*	u
Cc1ccc(C)c(NS(=O)(=O)c2ccc(OCC(=O)N3CCOCC3)cc2)c1	i	i	2.6%	-9.3%	-7.6%
CNC(=S)N/N=C1\C(=O)c2cccc3cccc1c23	u	u	10µM*	u	u
CC(C)N(Cc1ccccc1)C(=O)COC(=O)C1CCN(S(=O)(=O)c2ccc3c(c2)OCCO3)CC1	i	i	2.7%	-223.2%	21.3%
CCOc1ccc(C(C(=O)Nc2ccc(F)cc2)N(C(=O)Cn2nnc3ccccc32)C2CC2)cc1 (stereo not given)	i	23.1µM*	7.9%	u	u
CCc1ccc(C(O)c2ncc(-c3cccc(C(F)(F)F)c3)[nH]2)cc1 (stereo not given)	i	u	x	x	x
